# Source: PubChem BioAssay (NCI)
# Several values for one entry are separate records, joined by “and”; a condition that tells them apart may be missing. Equal values may be shown once. Compounds without any hit were thinned out: in the full panel of roughly 83,000, 20% have a hit.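 Results are percent growth after 48 hours of single-concentration exposure. 100 means growth as in untreated cells, lower positive values show inhibition; negative values down to -100 show cell death.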 Activity calls are given as the source filed them. How the source made its calls: active means growth percent below 10; inactive means the rest.
# Tested on: MDA-MB-468 breast
# Assay: NCI-60 one-dose screen, 48 h (100 = growth as untreated, 0 = no growth, -100 = all killed)
# Conditions: 10 µM unless noted
row,SMILES,growth
1,COc1cccc(-c2nc3sccn3c2-c2ccnc(NCCCNS(=O)(=O)c3cccc(Cl)c3)c2)c1,24.6% (inactive)
2,COc1ccc(COC(=O)CC(C)C)cc1,102% (inactive)
3,CN(C)C(=N)N=C(N)N,80.6% (inactive) and 128% (inactive)
4,C=C(C)[C@@H]1CC[C@]2(CO)CC[C@]3(C)[C@H](CC[C@@H]4[C@@](C)(CCCN)[C@H](C(=C)C)CC[C@]43C)[C@@H]12,-71.4% (active)
5,COc1cc(/C=N/NC(=S)NNC(=S)NC2CCCCC2)cc(OC)c1OC,94.2% (inactive)
6,O=C1/C(=C/c2ccccc2)CN(C(=O)CCN2CCC(=NO)CC2)C/C1=C\c1ccccc1,-22.7% (active)
7,COc1cc(NCCN(CC(C)C)C2CCCC2)c2ncccc2c1,-13.9% (active)
8,COc1cc(C2CC(c3cccc(Nc4ccnc5cc(Cl)ccc45)c3)=NN2c2ccccc2)cc(OC)c1OC (stereo not given),82.1% (inactive)
9,Cc1ccc(OCCn2ccc(=O)n(CCOc3ccc(Cl)cc3C(=O)c3cc(C)cc(C)c3)c2=O)cc1,-0.179% (active)
10,COc1cccc(COc2ccc(/C=C3/C(=O)Nc4cc(Cl)ccc43)cc2)c1,85.1% (inactive)
11,COc1ccc(-c2nnc(SCC(=O)Nc3ccc(C(=O)/C=C/c4ccc(Cl)cc4)cc3)n2-c2ccccc2)cc1,97.9% (inactive)
12,CCN1C(=O)N(CC)C2C1NN=c1s/c(=C3\C(=O)N(C4CCCC4)c4ccccc43)c(=O)n12 (stereo not given),-43.2% (active)
13,Cn1c(=O)cc(NC(=O)CN2CCN(c3cc4c(cc3F)c(=O)c(C(=O)O)cn4C3CC3)CC2)[nH]c1=O,92.6% (inactive)
14,Cl.Fc1c[c-]c(-c2ccccn2)c(F)c1.[Pt].c1ccc([PH+](C[PH+](c2ccccc2)c2ccccc2)c2ccccc2)cc1,-75.7% (active)
15,CCOc1ccc(NC(=O)CSc2oc(-c3ccccc3)nc2S(=O)(=O)c2ccc(F)cc2)cc1,58.4% (inactive)
16,C/C(=C\c1ccc2ccccc2c1)[N+](=O)[O-],-22.8% (active)
17,COC1=CC2C=C(C3N(c4ccccc4)NC(=O)[C@@H]4CCCN34)C(=O)NC2C=C1 (stereo not given in full),114% (inactive)
18,O=NN(CCCl)C(=O)Nc1ccc(NC(=O)N(CCCl)N=O)cc1,96.4% (inactive)
19,CCN(CC)CCOc1ccc(/C(=C(\C)Cc2ccc(OC)cc2)c2ccc(OC(=O)NCc3ccccc3)cc2)cc1,43.3% (inactive)
20,CCOC(=O)/C=c1\sc2n(c1=O)C1C(NN=2)N(CC)C(=O)N1CC (stereo not given),48.4% (inactive)

row,SMILES,growth
1,O=C(O)CN1C(=O)CCC1=O,108% (inactive)
2,COc1cccc(-n2cc(-c3nc(Cl)c4ccccc4n3)nn2)c1,117% (inactive)
3,COc1ccc(S(=O)(=O)Nc2cc(Sc3cccc4cccnc34)c(O)c3ccccc23)cc1,-39.6% (active)
4,COc1cc2nc(Cl)nc(Nc3cccc(C4=Nc5c(N)nc(N)nc5NC(c5ccc(Br)cc5)C4)c3)c2cc1OC (stereo not given),90.3% (inactive)
5,COC1=C(OC)C(=O)C(CCCCCCCCCCO)=C(C)C1=O,-34.8% (active)
6,Nc1cc2[nH]c(=O)c3ccccc3c2cc1Br,-50.6% (active)
7,CC(=O)c1cc(Br)ccc1O,103% (inactive)
8,Cc1nc(C)c(C(=O)O)cc1C(=O)O,109% (inactive)
9,Cn1nc(C(F)(F)F)c(-c2cc(C(F)(F)F)cc(C(F)(F)F)c2)c1-c1ccc(OCc2ccc(Cl)cc2)cc1O,-5% (active)
10,O=C1OC(C(Cl)(Cl)Cl)OC1C(Cl)(Cl)Cl (stereo not given),109% (inactive)
11,Cc1nc2c3c(-c4ccccc4)c(-c4ccccc4)oc3ncn2n1,93.9% (inactive)
12,CCN1C(=O)/C(=c2\sc3n(c2=O)C2C(NN=3)N(CC)C(=O)N2CC)c2ccccc21 (stereo not given),-13.5% (active)
13,C#Cc1cccc(Nc2nc3cc([N+](=O)[O-])ccc3nc2Nc2ccc(O)cc2)c1,27.1% (inactive)
14,Oc1ccc(CSc2nnc(-c3ccc(Br)cc3)n2-c2ccccc2)c2cccnc12,36.1% (inactive)
15,O=C(Nc1ccc(Cl)c(Cl)c1)Nc1ccc(Cl)c(Cl)c1,-78.5% (active) and 10.4% (inactive)
16,C#C[C@@]1(O)[C@@H](CO)O[C@@H](n2cc(Cl)c3c(N)ncnc32)[C@@H]1O,-49% (active)
17,CCOC(=O)c1cc2c(n1Cc1cccc(OC)c1)-c1oncc1CCC2,11.9% (inactive)
18,O=C(O)c1cccc2c1-c1ccccc1C2=O,116% (inactive)
19,C#Cc1ccc(-n2c(/C=C/c3ccc(O)c(OC)c3)nc3ncccc3c2=O)cc1,89.8% (inactive)
20,N#Cc1c(-c2ccccc2)nc(SCC(=O)Nc2nc(-c3ccc(Cl)cc3)cs2)[nH]c1=O,85.7% (inactive)
